Measured values as given in PubChem BioAssay (NCATS).
Records with an inconclusive call do not appear. Activity calls are given as the source filed them. Calls come from the whole dose curve; as a rule, active = well fitted curve in the direction sought with a large enough effect; inconclusive = small, poorly fitted or top-dose-only effect, or another doubt; inactive = no such curve, though single readings can be large; an effect the other way counts as inactive or inconclusive.

Tests used:
[1] = biological target: Phospholipid hydroperoxide glutathione peroxidase GPX4 (Homo sapiens) (UniProt P36969); experiment: Primary qHTS Assay for Inhibitors of Recombinant Selenoprotein Glutathione Peroxidase 4 (GPX4) (AID 1845192); note: nearly all actives have a fitted effect of over 65% in size
Outline: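 GR-coupled assay: recombinant GPX4 preincubated 30 min with compound at room temperature; final 200 nM GPX4, 1 mM GSH, 0.5 mM cumene hydroperoxide, 0.5 mM NADPH, 100 nM GR, 0.01% BSA, pH 7.5 Tris. NADPH fluorescence (340/450 nm) read at 0 and 15 min.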

[2] = biological target: Luciferin 4-monooxygenase (Photinus pyralis) (UniProt P08659); experiment: Primary firefly luciferase (FLuc) qHTS assay for identification of artifact compounds. (AID 1845220); note: nearly all actives have a fitted effect of over 60% in size
Outline: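 D-luciferin and ATP (10 uM each, final) in Tris acetate buffer pH 7.6 were incubated with compounds for 15 min at room temperature. The reaction was started with 10 nM Photinus pyralis luciferase and luminescence read after 5 min. Percent inhibition was fitted to a 4-parameter Hill equation.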

[3] = system: Nanoluciferase (engineered Oplophorus gracilirostris luciferase); experiment: Primary Nanoluciferase (NLuc) qHTS assay for identification of artifact compounds. (AID 1845222); note: series mostly up to about 54 µM
Outline: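 Diluted conditioned medium from NLuc-expressing S16 cells treated with compounds for 15 min at room temperature, then Nano-Glo substrate added; luminescence read after 5 min. Percent inhibition versus no-enzyme and DMSO controls fitted to 4-parameter Hill equation.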

[4] = Primary redox qHTS assay for identification of artifact compounds. (AID 1845223)
Outline: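 Amplex Red (25 uM) and HRP (250 mU/mL) in HBSS, with compounds for 15 min, then 250 uM DTT for 30 min, room temperature, dark. Fluorescence 525/598 nm read; normalized to DMSO and 10 uM DA3003; Hill fit.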

Measured: Potency

Sequence of Phospholipid hydroperoxide glutathione peroxidase GPX4 (Homo sapiens) (P36969 whole entry, looked up): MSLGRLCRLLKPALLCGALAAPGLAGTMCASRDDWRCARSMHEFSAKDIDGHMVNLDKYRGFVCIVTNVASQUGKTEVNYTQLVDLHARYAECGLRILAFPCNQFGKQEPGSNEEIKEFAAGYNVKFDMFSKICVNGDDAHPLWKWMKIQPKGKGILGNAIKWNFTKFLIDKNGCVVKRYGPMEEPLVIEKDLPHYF

COC(=O)C(C)C1CCC2(C)C(=O)C=CC(C)(O)C2C1O (configuration not stated)
inactive: [1] | [2] | [3] | [4]

O=S(=O)(NCC1CC1)c1ccc(Nc2nccc(N3CCCc4cc(O)ccc43)n2)cc1
inactive: [1] | [2] | [3] | [4]

C[C@H]1O[C@@H](O[C@H]2CC[C@@]3(C)C(CC[C@]4(C)C3CC=C3C5CC(C)(C)CC[C@]5(C(=O)O)CC[C@]34C(=O)O)C2(C)C)[C@H](O)[C@@H](O)[C@@H]1O (some centres not stated)
inactive: [1] | [2] | [3] | [4]

OC[C@H]1O[C@@H](O[C@H]2[C@H](OCc3ccccc3)O[C@H](CO[C@@H]3OC[C@@H](O)[C@H](O)[C@H]3O)[C@@H](O)[C@@H]2O)[C@H](O)[C@@H](O)[C@@H]1O
inactive: [1] | [2] | [3] | [4]

COc1cc(O)c2c(c1)C1=CC(O)C(O)CC1(C)OC2=O (configuration not stated)
inactive: [1] | [2] | [3] | [4]

COC1=CC(=O)CC(C)C12Oc1cc(OC)cc(O)c1C2=O (configuration not stated)
inactive: [1] | [2] | [3] | [4]

CCOc1cc(N2CCC(O)CC2)ccc1Nc1ncc2c(n1)N(C1CCCC1)CCC(=O)N2C
inactive: [1] | [2] | [3] | [4]

CC(=O)NC1C(OC(C)(C)C2CCC3(C)C=C(C4CCC5C4(C)CC(O)C4OC(C(C)(C)O)CCC45C)CCC3O2)OC(CO)C(O)C1O (configuration not stated)
inactive: [1] | [2] | [3] | [4]

COc1ccc(-c2cnc3ccc(NCc4ccc(S(N)(=O)=O)cc4)nn23)cc1OC
inactive: [1] | [2] | [3] | [4]

CC(C)c1nc(-c2ccc(NC(=O)Nc3cccc(C(F)(F)F)c3)c3ccccc23)c2c(N)nccn12
inactive: [1] | [2] | [3] | [4]

Cc1cc(Nc2ccc(NC(=O)c3ccc(Nc4ccnc5ccccc45)cc3)cc2)nc(N)n1
inactive: [1] | [2] | [3] | [4]

C=C[C@]1(C)C[C@H](O)[C@@H]2[C@H](OC(=O)[C@@H]2C)C1/C(C)=C/O[C@@H]1O[C@H](CO)[C@@H](O)[C@H](O)[C@H]1O (some centres not stated)
inactive: [1] | [2] | [3] | [4]

COC1C(CO)OC(n2cnc3c(=O)[nH]cnc32)C1O (configuration not stated)
inactive: [1] | [2] | [3] | [4]

CC1C(=O)OCC2=CCN3CCC(OC(=O)C(C)(O)C1(C)O)C23 (configuration not stated)
inactive: [1] | [2] | [3] | [4]

C/C=C/C=C/C(=O)N1CC[C@]23c4ccccc4N[C@H]4N(C)c5cccc6c5[C@@]42CCN([C@H]6C2OC2(C)C)[C@H]13 (some centres not stated)
inactive: [1] | [2] | [3] | [4]

C=C1CCC2C(C)(C(=O)O)CCCC2(C)C1CC/C(=C\CO)CO (configuration not stated)
inactive: [1] | [2] | [3] | [4]

C=C1CN(Cc2ccc(C(=O)Nc3ccccc3N)cc2)C(=O)c2ccccc21
inactive: [1] | [2] | [3] | [4]

CC/C=C\CCO[C@@H]1O[C@H](CO[C@@H]2OC[C@H](O)[C@H](O)[C@H]2O)[C@@H](O)[C@H](O)[C@H]1O
inactive: [1] | [2] | [3] | [4]

COC(=O)C1=CO[C@@H](O[C@@H]2O[C@H](CO)[C@@H](O)[C@H](O)[C@H]2O)[C@H]2[C@@H]1C=C[C@@]21C=C([C@H](C)O)C(=O)O1
inactive: [1] | [2] | [3] | [4]

O=C(/C=C/c1ccccc1)OC[C@]12O[C@H]1[C@@H](O)[C@@H]1C=CO[C@@H](O[C@@H]3O[C@H](CO)[C@@H](O)[C@H](O)[C@H]3O)[C@@H]12
inactive: [1] | [2] | [3] | [4]

C=C(CO)C12OC1C1(C)C(=CC2=O)C(O)C(O)CC1C (configuration not stated)
inactive: [1] | [2] | [3] | [4]

O=C(/C=C/c1ccc(O)cc1)OC1[C@H](O)CC(O)(C(=O)O)C[C@H]1O (some centres not stated)
inactive: [1] | [2] | [3] | [4]

Nc1nc(Nc2ccc(S(N)(=O)=O)cc2)n(C(=S)Nc2c(F)cccc2F)n1
inactive: [1] | [2] | [3] | [4]

O=C1NC(Cc2ccccc2)C(=O)N2CCCC12 (configuration not stated)
inactive: [1] | [2] | [3] | [4]

CC1C(OC(=O)c2ccccc2)C(O)C2C(C(=O)O)=COC(OC3OC(CO)C(O)C(O)C3O)C12 (configuration not stated)
inactive: [1] | [2] | [3] | [4]

Cn1c(=O)cc(N2CCCC(N)C2)n(Cc2cc(F)ccc2C#N)c1=O (configuration not stated)
inactive: [1] | [2] | [3] | [4]

Cc1cc(O)cc(O[C@@H]2O[C@H](CO)[C@@H](O)[C@H](O)[C@H]2O)c1
inactive: [1] | [2] | [3] | [4]

O=C(OC[C@@]1(O)CO[C@@H](O[C@H]2[C@H](Oc3ccc(O)cc3)O[C@H](CO)[C@@H](O)[C@@H]2O)[C@@H]1O)c1ccc(O)cc1
inactive: [1] | [2] | [3] | [4]
